APP 5'UTR act: activates APP 5'UTR luciferase reporter. SH-SY5Y APP 5'UTR luciferase reporter, luminescence; zero percent = DMSO vehicle wells. actives 1% (n = 190,000). AID 1276. activation, % at 2 µM;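 active = activation above a set limit, based on mean plus 3 SD of controls, cut at about 140% in these data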
hgDAF-12 ag: agonists of H. glycines DAF-12 nuclear receptor | HEK293 GAL4-hgDAF12 UAS-luciferase reporter, agonist luminescence; normalized to butyrate control | activation, % at 6.8 µM | actives 1.8% (n = 370,000) | AID 687014;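 active = activation above a cutoff set at the mean of all screened compounds plus 3 SD, cut at about 10% in these data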;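 note: 0% = DMSO wells and 100% = sodium butyrate wells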
ssDAF12 agonist: S. stercoralis DAF-12 activation, primary screen; HEK293 ssDAF-12/GRIP1 lit1-tk-luc reporter, luminescence; % of 3 µM dafachronic acid response; activation, % at 6.8 µM; actives 1% (n = 370,000); AID 652126;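 active = activation above the mean over all tested compounds plus 3 SD, cut at about 0.9% in these data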;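 note: 0% = DMSO-only wells and 100% = 3 µM delta7-dafachronic acid wells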
hcDAF12 agonist: H. contortus DAF-12 activation, primary screen | HEK293 hcDAF-12 lit1-tk-luc reporter, luminescence; 0% DMSO, 100% Δ7-dafachronic acid | activation, % at 6.8 µM | actives 1.4% (n = 370,000);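 active = activation above the mean of all tested compounds plus 3 SD, cut at about 5.5% in these data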;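 note: 100% = response to 3 µM Δ7-dafachronic acid high control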
NF-kB expr up: NF-kB expression increase, human neuronal cells; NF-kB reporter expression; hits give high values; fold change at 12.5 µM; actives 1.6% (n = 190,000); AID 1239; in the data active = fold change above about 3.3
hgDAF12 ag: hgDAF-12 agonism, confirmation assay | actives 80% (n = 3,300) | activation, % at 6.8 µM | shares compounds with hgDAF-12 ag | HEK293 GAL4-hgDAF12 luciferase reporter, agonist mode; percent of butyrate response;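 active = mean activation over triplicate wells above the hit cutoff derived from the earlier primary screen, cut at about 11% in these data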;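 note: 0% = DMSO low control and 100% = 2 mM sodium butyrate high control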
LXR ag 2: LXR-beta agonism as DAF-12 counter-screen; AID 743051; shares compounds with hgDAF-12 ag; HEK293 Gal4-LXR luciferase reporter, 24 h; 3,300 tested, under 10 active; activation, % at 6.8 µM;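 active = mean activation of the triplicate above a set limit carried over from the primary screen, none filed active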
Target sequence (P55055 whole entry, looked up, the tested form may be a part): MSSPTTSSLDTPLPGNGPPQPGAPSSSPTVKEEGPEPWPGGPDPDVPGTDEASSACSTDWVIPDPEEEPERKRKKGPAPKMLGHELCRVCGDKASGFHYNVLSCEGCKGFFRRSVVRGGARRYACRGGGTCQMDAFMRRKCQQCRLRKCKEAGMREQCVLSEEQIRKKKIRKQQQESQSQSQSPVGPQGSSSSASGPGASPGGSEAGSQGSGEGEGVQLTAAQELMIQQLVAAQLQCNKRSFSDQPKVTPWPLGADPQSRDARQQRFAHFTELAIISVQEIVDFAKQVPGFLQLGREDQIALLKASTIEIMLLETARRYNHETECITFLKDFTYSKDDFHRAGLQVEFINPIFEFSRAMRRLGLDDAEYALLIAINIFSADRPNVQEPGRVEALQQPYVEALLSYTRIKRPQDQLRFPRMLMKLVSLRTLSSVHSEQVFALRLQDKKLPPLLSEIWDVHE
Numbers without * were called inactive; nt = not tested or not shown. This is a sample that favours compounds with a hit; in the whole collection about 3.4% have one here.

SMILES | APP 5'UTR act | hgDAF-12 ag | ssDAF12 agonist | hcDAF12 agonist | NF-kB expr up | hgDAF12 ag | LXR ag 2
Cc1cccc2nc(-c3ccccc3)c(-c3ccc(CN4CCC(n5c(=O)[nH]c6cc(Cl)ccc65)CC4)cc3)nc12 | nt | -1 | -1 | -1 | nt | nt | nt
Cc1ccc(-c2nc3ccc(Cl)cc3n2OC(=O)N(C)C)cc1 | 69 | 14* | 0 | 5 | 1.6 | 12* | 1
COc1ccccc1/C=N/N=C(/N)N[N+](=O)[O-] | -5 | 16* | -2 | 0 | 1.2 | 1 | 0
O=C(O)c1cc2ccccc2n1C1CCN(Cc2ccccc2)CC1 | nt | 2 | -1 | -3 | nt | nt | nt
CC/C(=N\NC(=O)c1ccccc1)c1c(O)n(C2CCCCC2)c(=O)[nH]c1=O | nt | 15* | -1 | 3 | nt | 2 | 0

Screens deposited in PubChem BioAssay by several laboratories.
